A short description of test [1]: AP1 Signaling Pathway (AID 357; active = well fitted curve in either direction with a large enough effect, not every such curve was filed as active; also: % is scaled to controls: 0 for no effect and ±100 for the full control effect). To be noted: ME-180 AP-1-bla reporter, EGF-induced, beta-lactamase ratio, 5 h; at 7.69 µM (top of the series) unless noted. A digest of the protocol: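 Cells are seeded overnight, exposed to compound titrations and an EC50 level of EGF for 5 hours at 37 °C, then loaded with CCF4 dye for 2.5 hours. Beta-lactamase activity under the AP-1 element is read as a blue/green ratio.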

The target in test [2] is Cytochrome P450 1A2 (Homo sapiens) (UniProt P05177). Kind of test: p450-cyp1a2 (AID 410; calls by dose curve; also: potency is read from the fitted curve at half-maximal effect). In outline: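 Read-out is luminescence from luciferin produced by CYP1A2 demethylation of Luciferin-ME (100uM, at Km). Detection reagent stopped the 60 min NADPH-dependent reaction; signals were normalized to 57 uM furafylline.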
Chain of Cytochrome P450 1A2 (Homo sapiens) (P05177 whole entry, looked up): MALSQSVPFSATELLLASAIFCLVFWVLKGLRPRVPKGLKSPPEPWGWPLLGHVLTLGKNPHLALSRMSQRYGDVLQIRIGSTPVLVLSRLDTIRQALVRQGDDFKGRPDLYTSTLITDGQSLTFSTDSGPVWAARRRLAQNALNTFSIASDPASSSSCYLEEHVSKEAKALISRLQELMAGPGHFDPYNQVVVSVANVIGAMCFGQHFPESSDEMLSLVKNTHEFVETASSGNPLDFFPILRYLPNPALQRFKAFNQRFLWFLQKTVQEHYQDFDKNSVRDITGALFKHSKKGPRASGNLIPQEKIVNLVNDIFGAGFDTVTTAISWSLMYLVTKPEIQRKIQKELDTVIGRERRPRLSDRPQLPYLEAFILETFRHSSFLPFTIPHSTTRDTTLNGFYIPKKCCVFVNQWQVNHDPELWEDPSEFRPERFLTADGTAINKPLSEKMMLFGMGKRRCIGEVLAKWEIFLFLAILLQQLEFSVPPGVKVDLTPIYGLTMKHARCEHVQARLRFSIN
Test [3] is described as follows: Stat Signaling Pathway (AID 446; active = well fitted curve in either direction with a large enough effect, not every such curve was filed as active;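 also: ME-180 cervical cancer cells given 40 pM IL-6 alongside compound; SIE-controlled beta-lactamase reporter measured as 460/530 nm FRET emission ratio; % is scaled to controls: 0 for no effect and ±100 for the full control effect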). As to conditions: ME-180 (cervical carcinoma) SIE beta-lactamase reporter, IL-6 stimulated, 5 h; at 7.69 µM (top of the series) unless noted. A digest of the protocol: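 Emission at 460 and 530 nm (excitation 405 nm) reports SIE-controlled beta-lactamase in ME-180 cells. Cells received compound with 40 pM IL-6 for 5 hrs at 37 C; data scaled between 300 pM IL-6 and 125 nM JAK-inhibitor controls.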

In test [4] the target is Glucocorticoid receptor (Homo sapiens) (UniProt P04150). Kind of test: GR-GFP Redistribution (AID 450;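 active = compounds whose dose series gives a full or clear partial fitted curve of increased nuclear translocation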; also: potency is read from the fitted curve at half-maximal effect). As to conditions: U2OS GR-GFP nuclear translocation, laser cytometry, 2 h.
Chain of Glucocorticoid receptor (Homo sapiens) (P04150 whole entry, looked up): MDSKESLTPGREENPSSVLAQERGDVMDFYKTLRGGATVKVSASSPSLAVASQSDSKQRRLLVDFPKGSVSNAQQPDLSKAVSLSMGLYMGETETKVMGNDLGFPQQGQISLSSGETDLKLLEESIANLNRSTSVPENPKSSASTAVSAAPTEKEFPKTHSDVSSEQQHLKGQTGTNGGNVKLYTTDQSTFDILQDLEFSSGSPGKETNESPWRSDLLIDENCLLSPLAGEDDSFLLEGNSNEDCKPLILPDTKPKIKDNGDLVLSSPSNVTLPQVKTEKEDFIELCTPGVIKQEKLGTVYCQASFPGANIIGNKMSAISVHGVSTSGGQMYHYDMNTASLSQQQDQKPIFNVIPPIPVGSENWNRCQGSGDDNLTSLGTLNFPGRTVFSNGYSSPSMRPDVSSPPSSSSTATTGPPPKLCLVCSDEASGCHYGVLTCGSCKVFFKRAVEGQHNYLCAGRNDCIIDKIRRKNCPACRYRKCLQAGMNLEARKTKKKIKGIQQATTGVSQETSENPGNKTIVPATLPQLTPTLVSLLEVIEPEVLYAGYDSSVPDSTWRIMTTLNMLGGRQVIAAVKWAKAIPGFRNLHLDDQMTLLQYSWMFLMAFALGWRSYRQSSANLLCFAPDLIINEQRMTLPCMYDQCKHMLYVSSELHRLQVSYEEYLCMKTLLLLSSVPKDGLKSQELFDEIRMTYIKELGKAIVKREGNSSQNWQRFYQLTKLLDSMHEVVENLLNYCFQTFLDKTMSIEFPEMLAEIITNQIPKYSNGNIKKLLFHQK
Test [5] has the same target. Kind of test: GR-EFC Redistribution (AID 451; calls by dose curve; also: potency is read from the fitted curve at half-maximal effect). As to conditions: CHO-K1 GR-EFC translocation, beta-gal luminescence, 2 h. In outline:
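CHO-K1 cells expressing nuclear EA and GR-ED fragments of b-gal; compounds titrated up to 46 uM final, 2 h at 37 C. GR nuclear translocation read as complemented b-gal luminescence after 1 h RT detection.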

Test [6] deals with Mitogen-activated protein kinase 10 (Mus musculus) (UniProt Q61831). The experiment in a line: JNK3 AlphaScreen Assay (AID 530; active = well fitted curve in either direction with a large enough effect, not every such curve was filed as active;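 also: kinase came from lysate of stimulated human HepG2 cells; signal reports phosphorylation of biotinylated GST-cJun 1-79 at Ser73 with 10 µM ATP; % is scaled to controls: 0 for no effect and ±100 for the full control effect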). A digest of the protocol: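 HepG2 lysate (IL-1b/TNFa pre-activated) + biotin-GST-cJun 1-79 + anti-pSer73 cJun; cpd titration, 15 min RT; ATP 10 uM start; Tris pH 7.6, MgCl2, DTT, vanadate; beads in EDTA buffer; AlphaScreen.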
For orientation: Alpha assays give light when donor and acceptor beads are brought close together.

The target in test [7] is Cytochrome P450 2C9 (Homo sapiens) (UniProt P11712). Kind of test: qHTS Assay for Inhibitors and Substrates of Cytochrome P450 2C9 (AID 883). Also: % is scaled to controls: 0 for no effect and ±100 for the full control effect; nearly all actives have a fitted effect of over 60% in size. A digest of the protocol:
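Human CYP2C9 (10nM) with Luciferin-H at 100uM (its KM) in 25mM KPO4; compound preincubated 10 min at 37C, then NADPH regeneration for 60 min at 37C. Luciferin read by luminescence after detection reagent; normalized to 57uM sulphaphenazole as full inhibition.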

In test [8] the target is Cytochrome P450 3A4 (Homo sapiens) (UniProt P08684). Kind of test: qHTS Assay for Activators of Cytochrome P450 3A4 (AID 885). Also: nearly all actives have a fitted effect of over 65% in size. A digest of the protocol: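 Activators are scored by enhanced luminescence from CYP3A4 conversion of luciferin-PPXE (25uM, equal to KM) to luciferin, after 60 min at RT with an NADPH-regenerating system.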
Chain of Cytochrome P450 3A4 (Homo sapiens) (P08684 whole entry, looked up): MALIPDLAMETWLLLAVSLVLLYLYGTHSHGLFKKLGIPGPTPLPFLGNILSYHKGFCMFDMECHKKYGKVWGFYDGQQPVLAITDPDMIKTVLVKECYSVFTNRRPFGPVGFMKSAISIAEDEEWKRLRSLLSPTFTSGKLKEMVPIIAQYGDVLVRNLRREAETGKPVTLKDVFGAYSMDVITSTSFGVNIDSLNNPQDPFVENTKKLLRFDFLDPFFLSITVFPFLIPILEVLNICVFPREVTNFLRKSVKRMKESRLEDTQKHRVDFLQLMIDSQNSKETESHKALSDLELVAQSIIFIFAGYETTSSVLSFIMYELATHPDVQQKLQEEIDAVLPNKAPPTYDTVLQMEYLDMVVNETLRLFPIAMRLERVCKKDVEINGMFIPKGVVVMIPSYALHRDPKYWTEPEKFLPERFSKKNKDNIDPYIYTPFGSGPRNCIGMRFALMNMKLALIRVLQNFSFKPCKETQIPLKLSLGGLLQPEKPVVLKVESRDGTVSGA
Background: In qHTS, concentration-response curves come from the screen itself.

For test [9], the target named is Cytochrome P450 2D6 (Homo sapiens) (UniProt P10635). The experiment in a line: qHTS Assay for Inhibitors and Substrates of Cytochrome P450 2D6 (AID 891). Also: nearly all actives have a fitted effect of over 60% in size. Also: potency is read from the fitted curve at half-maximal effect. A digest of the protocol: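 Luminescent read-out of luciferin formed by 5 nM human CYP2D6 demethylating 30 uM Luciferin-ME EGE (Km level) over 60 min at room temperature after NADPH regeneration addition. Data normalized to full inhibition by 1.43 uM quinidine.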
Chain of Cytochrome P450 2D6 (Homo sapiens) (P10635 whole entry, looked up): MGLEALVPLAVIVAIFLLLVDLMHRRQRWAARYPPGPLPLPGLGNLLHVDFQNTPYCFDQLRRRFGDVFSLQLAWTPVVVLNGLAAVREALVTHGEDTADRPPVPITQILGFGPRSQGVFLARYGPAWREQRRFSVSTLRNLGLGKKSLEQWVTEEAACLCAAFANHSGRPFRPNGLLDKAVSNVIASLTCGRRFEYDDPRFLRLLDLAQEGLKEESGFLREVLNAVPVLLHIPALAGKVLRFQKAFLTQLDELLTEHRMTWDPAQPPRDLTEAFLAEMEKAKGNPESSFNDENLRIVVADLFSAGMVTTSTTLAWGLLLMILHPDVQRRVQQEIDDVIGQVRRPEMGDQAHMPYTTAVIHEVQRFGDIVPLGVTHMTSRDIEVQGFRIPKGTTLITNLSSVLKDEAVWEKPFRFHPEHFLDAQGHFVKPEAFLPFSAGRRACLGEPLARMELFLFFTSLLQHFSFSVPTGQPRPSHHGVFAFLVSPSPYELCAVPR

For test [10], the target named is Cytochrome P450 2C19 (Homo sapiens) (UniProt P33261). The experiment in a line: qHTS Assay for Inhibitors and Substrates of Cytochrome P450 2C19 (AID 899). Also: % is scaled to controls: 0 for no effect and ±100 for the full control effect; nearly all actives have a fitted effect of over 60% in size. A digest of the protocol: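 5 nM human CYP2C19 with 10uM Luciferin-H EGE (at KM) in 50mM KPO4, compound preincubated 10 min at 37C, then NADPH regeneration for 60 min at 37C. Luciferin read by luminescence after detection reagent; normalized to 57uM ketoconazole as full inhibition.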
Chain of Cytochrome P450 2C19 (Homo sapiens) (P33261 whole entry, looked up): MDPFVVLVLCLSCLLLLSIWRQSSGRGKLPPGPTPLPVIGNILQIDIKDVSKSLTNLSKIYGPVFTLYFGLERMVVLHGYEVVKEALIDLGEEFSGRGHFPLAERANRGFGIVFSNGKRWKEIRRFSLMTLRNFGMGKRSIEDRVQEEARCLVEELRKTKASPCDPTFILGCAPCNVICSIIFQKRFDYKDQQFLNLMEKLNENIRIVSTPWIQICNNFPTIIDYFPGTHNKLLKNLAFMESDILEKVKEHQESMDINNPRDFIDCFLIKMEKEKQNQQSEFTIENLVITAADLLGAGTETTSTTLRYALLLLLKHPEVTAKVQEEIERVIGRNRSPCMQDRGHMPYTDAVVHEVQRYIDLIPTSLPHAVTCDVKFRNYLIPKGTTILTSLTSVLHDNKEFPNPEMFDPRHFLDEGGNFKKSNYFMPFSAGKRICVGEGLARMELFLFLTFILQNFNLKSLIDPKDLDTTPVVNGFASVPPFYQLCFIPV

Test [11] in a line: qHTS Assay for Lipid Storage Modulators (AID 1519; calls by dose curve). As to conditions: Drosophila S3 cells, BODIPY lipid droplet/cell ratio, laser cytometry, cells loaded with oleic acid; for activity change, negative = inhibition: at 25.7 µM (top of the series). A digest of the protocol:
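Cells seeded at 5,000 per well were treated with compounds over a concentration series and loaded with oleic acid (400 uM, as added). Lipid droplet fluorescence (488 nm excitation, 500-530 nm channel) was read by laser-scanning cytometry and normalized to 20 uM Triacsin C.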

For test [12], the target named is Flap endonuclease 1 (Homo sapiens) (UniProt P39748). Kind of test: qHTS Assay for the Inhibitors of FEN1: Confirmatory Assay for Cherry-picked Compounds (AID 720498). Also: potency is read from the fitted curve at half-maximal effect; nearly all actives have a fitted effect of over 60% in size. To be noted: FEN1 flap cleavage, TAMRA/BHQ2 fluorogenic DNA substrate. A digest of the protocol:
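Human FEN1 (10 nM reagent) was preincubated with compounds for 15 min at room temperature, then 50 nM final double-flap DNA substrate (5'-TAMRA flap, BHQ-2 quencher strand) was added. Fluorescence (ex 525/em 598 nm) was read at 0 and 15 min.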

Test [13] is described as follows: NFAT Signaling Pathway (AID 444; active = well fitted curve in either direction with a large enough effect, not every such curve was filed as active;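 also: carbachol stimulus at about its EC50 of 1 µM final; % is scaled to controls: 0 for no effect and ±100 for the full control effect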). As to conditions: Jurkat NFAT-bla M1, carbachol, beta-lactamase ratio, 5 h; at 7.69 µM (top of the series) unless noted. In outline: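 Jurkat cells with NFAT-driven β-lactamase reporter and co-expressed M1 receptor, stimulated with carbachol (final 1 uM, ~EC50), compound titration, 5 h at 37 °C. CCF4 loaded 1 h at RT; 460/530 nm ratio gave %activity and AC50.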

Test [14] addresses 3',5'-cyclic-AMP phosphodiesterase 4B (Homo sapiens) (UniProt Q07343). The experiment in a line: qHTS Assay for Inhibitors of PDE-IV (AID 607; active = well fitted activation curve with a large enough effect in the main read-out, with a control signal flat, not every such curve was filed as active; also: % of control where 0% means no effect). A digest of the protocol: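 The readout is membrane depolarisation from a cAMP-sensing CNG channel, detected with a potential dye at ex 535/em 590. Cells were HEK293-derived (endogenous PDE-IV) at 1000 cells/well, titrated up to 22.9 uM final.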

In test [15] the target is Ubiquitin carboxyl-terminal hydrolase 1 (Homo sapiens) (UniProt O94782). Kind of test: Inhibitors of USP1/UAF1: Pilot qHTS (AID 504865).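 Also: rhodamine fluorescence freed from ubiquitin-rhodamine substrate followed over time; top concentration of the series differs between compounds; % is scaled to controls: 0 for no effect and ±100 for the full control effect; nearly all actives have a fitted effect of over 35% in size.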 A digest of the protocol:
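In 50mM HEPES pH 7.8 containing 0.5mM EDTA, 1mM TCEP, 0.1 mg/ml BSA and 0.01% Tween-20, 1nM USP1/UAF1 is exposed to compound for 15 min, then Ub-Rho (150nM final) is added and fluorescence is read over time.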

The mark [16] stands for this setting: measured here: cell count channel max response.
The mark [17] stands for this setting: measured here: lipid channel max response.

Molecules are shown by their SMILES. “And” between values parts separate entries of the source, which are not always exact repeats. Equal entries are not always repeated. Results filed as inconclusive are left out. The list shows a part of the results. The source made the active and inactive calls. Unless noted, calls follow the shape of the dose curve; as a rule, active = well fitted curve in the direction sought with a large enough effect; inconclusive = small, poorly fitted or top-dose-only effect, or another doubt; inactive = no such curve, though single readings can be large; an effect the other way counts as inactive or inconclusive.

This note sets out measurements from PubChem BioAssay (NCATS).

Chain of Cytochrome P450 2C9 (Homo sapiens) (P11712 whole entry, looked up): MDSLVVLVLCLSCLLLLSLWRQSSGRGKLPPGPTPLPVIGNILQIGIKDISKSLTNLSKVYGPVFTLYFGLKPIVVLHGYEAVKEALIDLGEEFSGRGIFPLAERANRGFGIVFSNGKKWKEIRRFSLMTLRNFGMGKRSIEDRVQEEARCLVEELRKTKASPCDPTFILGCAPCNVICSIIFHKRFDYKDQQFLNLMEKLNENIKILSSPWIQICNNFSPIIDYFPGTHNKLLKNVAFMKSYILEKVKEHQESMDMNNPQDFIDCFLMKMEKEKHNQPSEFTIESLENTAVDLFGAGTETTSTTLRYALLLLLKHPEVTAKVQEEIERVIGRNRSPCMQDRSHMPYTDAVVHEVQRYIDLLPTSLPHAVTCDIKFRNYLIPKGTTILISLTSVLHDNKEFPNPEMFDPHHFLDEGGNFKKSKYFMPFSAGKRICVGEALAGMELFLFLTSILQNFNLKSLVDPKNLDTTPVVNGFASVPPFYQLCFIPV
Chain of 3',5'-cyclic-AMP phosphodiesterase 4B (Homo sapiens) (Q07343 whole entry, looked up): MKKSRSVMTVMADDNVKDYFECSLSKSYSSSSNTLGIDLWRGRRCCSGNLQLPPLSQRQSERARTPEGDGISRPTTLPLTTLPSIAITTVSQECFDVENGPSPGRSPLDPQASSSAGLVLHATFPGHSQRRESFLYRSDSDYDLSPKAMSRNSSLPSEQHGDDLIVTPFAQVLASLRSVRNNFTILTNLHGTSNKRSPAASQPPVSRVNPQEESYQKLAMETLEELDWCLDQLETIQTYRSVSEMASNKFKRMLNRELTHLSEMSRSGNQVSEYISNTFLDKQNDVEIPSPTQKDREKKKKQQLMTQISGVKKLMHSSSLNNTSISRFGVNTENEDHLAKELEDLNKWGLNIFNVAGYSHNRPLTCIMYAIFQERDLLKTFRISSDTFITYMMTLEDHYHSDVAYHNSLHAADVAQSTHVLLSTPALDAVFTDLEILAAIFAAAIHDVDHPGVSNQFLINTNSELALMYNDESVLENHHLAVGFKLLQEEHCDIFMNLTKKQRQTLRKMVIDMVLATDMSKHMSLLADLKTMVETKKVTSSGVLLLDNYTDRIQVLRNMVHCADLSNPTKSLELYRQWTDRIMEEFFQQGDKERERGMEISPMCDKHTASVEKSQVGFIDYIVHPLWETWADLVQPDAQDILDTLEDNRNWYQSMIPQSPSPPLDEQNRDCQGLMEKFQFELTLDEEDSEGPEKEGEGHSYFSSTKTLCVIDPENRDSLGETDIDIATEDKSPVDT
Chain of Ubiquitin carboxyl-terminal hydrolase 1 (Homo sapiens) (O94782 whole entry, looked up): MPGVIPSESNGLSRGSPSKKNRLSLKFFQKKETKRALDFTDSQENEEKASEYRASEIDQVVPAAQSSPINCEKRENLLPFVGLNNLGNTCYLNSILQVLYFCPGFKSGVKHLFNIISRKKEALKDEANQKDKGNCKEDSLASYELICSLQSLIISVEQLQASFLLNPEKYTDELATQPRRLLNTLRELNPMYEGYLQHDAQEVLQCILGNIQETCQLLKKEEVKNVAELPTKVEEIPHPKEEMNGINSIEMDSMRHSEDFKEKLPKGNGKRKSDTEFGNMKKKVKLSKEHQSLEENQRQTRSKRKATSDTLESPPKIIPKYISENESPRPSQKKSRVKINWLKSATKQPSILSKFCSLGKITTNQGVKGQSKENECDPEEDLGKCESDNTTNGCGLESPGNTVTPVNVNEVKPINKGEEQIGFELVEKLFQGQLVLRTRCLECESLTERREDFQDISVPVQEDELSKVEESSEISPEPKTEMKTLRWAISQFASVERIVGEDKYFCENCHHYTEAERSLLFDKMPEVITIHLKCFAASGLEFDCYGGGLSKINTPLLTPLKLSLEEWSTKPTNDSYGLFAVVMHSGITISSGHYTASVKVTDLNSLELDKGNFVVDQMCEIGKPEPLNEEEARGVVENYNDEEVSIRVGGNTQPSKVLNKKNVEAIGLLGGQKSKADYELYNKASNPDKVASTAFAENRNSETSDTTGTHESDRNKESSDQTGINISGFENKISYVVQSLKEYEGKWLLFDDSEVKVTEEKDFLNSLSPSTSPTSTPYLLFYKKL

Consider `CCCN1C[C@H](CSC)C[C@H]2c3cccc4[nH]cc(c34)C[C@@H]21`, for which the activity change, negative = inhibition is -5.45% [at 17.2 µM] (inactive) in test [1] and -0.938% (inactive) in test [11]. For the same compound, the Potency was 3.16 µM (active) and 1.58 µM (active) in test [2]; > 20.6 µM (inactive) and > 46 µM (inactive) in test [4]; > 20.6 µM (inactive) and > 46 µM (inactive) in test [5]; 0.0316 µM (active) in test [9]. Further, the activity, negative = inhibition in test [3] was 6.37% [at 17.2 µM] (inactive). In addition, the Potency result in test [6], in test [7], in test [8] and in test [10] was “inactive” throughout. For the same compound, the max response was -9.01% in [11] (setting [16]) and -9.12% in test [11] (setting [17]).

For the compound `CCC1CCCCN1CCCNC(=O)c1cc2c(Cl)nc3ccccc3c2s1` (stereo not given), the Potency in [12] was 33.8 µM (active).

On to `COc1c2ccoc2nc2c(OC)c(OC[C@H](O)C(C)(C)O)ccc12`, for which the figures for the activity change, negative = inhibition in test [1], in test [13] and in test [11] were 1.86% [at 17.2 µM] (inactive), 15.7% [at 17.2 µM] (inactive) and -1.84% (inactive), respectively. The Potency in test [2] is 10 µM (active) and 25.1 µM (active); in [4], > 20.6 µM (inactive) and > 46 µM (inactive); in [5], > 20.6 µM (inactive) and > 46 µM (inactive). Also, in [3], the activity, negative = inhibition is -10.7% [at 17.2 µM] (inactive). In addition, the Potency entry in [6], in test [14], in [7], in test [8], in test [9] and in [10] was “inactive” in each case. In addition, the Potency result in [15] was “inactive”. The results for the max response in test [11] (setting [16]) and in test [11] (setting [17]) were -8.76% and -11%, respectively.
